esBAF inh = blocks esBAF chromatin remodeling in mouse ES cells. Bmi1-luciferase knock-in reporter, 24 h; 100% = twice the neutral-well signal. reporter increase, % at 12.5 µM. 350,000 tested, 2% active. AID 602393; in the data active = activation above about 40%; inconclusive = no clear call, values can overlap the other calls;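 note: 0% = median of the plate's neutral control wells and 100% = double that signal; a rise in the Bmi1 reporter signal indicates esBAF inhibition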
Wnt bcat act = activates Wnt/beta-catenin signaling in a reporter cell assay | activator, plate reader | activation, % at 9.35 µM | 300,000 tested, 1.2% active | AID 743398; in the data active = activation above about 30%, passing the limit was not always enough; inconclusive = no clear call, values can overlap the other calls;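 note: 0% = neutral control wells and 100% = positive control wells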
DAX1 inh = blocks DAX1 repression of SF-1 activated StAR promoter; 370,000 tested, 1.1% active; inhibition, % at 6.8 µM; AID 652010; HEK293T StAR-luciferase reporter, SF-1/DAX-1 repression relief;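 active = inhibition above the mean over all tested compounds plus 3 SD, cut at about 3.6% in these data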;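 note: 0% = DAX-1 cells with DMSO and 100% = cells lacking DAX-1 with DMSO; higher inhibition means more luminescence from relief of DAX-1 repression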
hcDAF12 agonist = activates DAF-12 receptor from parasite H. contortus; HEK293 hcDAF-12 lit1-tk-luc reporter, luminescence; 0% DMSO, 100% Δ7-dafachronic acid; activation, % at 6.8 µM; 370,000 tested, 1.4% active; AID 652067;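 active = activation above the mean of all tested compounds plus 3 SD, cut at about 5.5% in these data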;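 note: 100% = response to 3 µM Δ7-dafachronic acid high control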
hgDAF-12 ag = activates the H. glycines DAF-12 receptor ligand-binding domain. HEK293 GAL4-hgDAF12 UAS-luciferase reporter, agonist luminescence; normalized to butyrate control. activation, % at 6.8 µM. 370,000 tested, 1.8% active. AID 687014;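 active = activation above a cutoff set at the mean of all screened compounds plus 3 SD, cut at about 10% in these data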;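 note: 0% = DMSO wells and 100% = sodium butyrate wells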
ssDAF-12 act = S. stercoralis DAF-12 activation, primary screen; HEK293 ssDAF-12/GRIP1 lit1-tk-luc reporter, luminescence; % of 3 µM dafachronic acid response; activation, % at 6.8 µM; AID 652126; 370,000 tested, 1% active;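 active = activation above the mean over all tested compounds plus 3 SD, cut at about 0.9% in these data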;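 note: 0% = DMSO-only wells and 100% = 3 µM delta7-dafachronic acid wells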
* = called active by the depositor; ? = inconclusive; · = not tested or not shown. Compounds with a hit are over-represented: about 4.2% of the library has one in this group of screens.

SMILES | esBAF inh | Wnt bcat act | DAX1 inh | hcDAF12 agonist | hgDAF-12 ag | ssDAF-12 act
CC(=O)Nc1ccc(NC(=O)c2sc3nc4n(c(=O)c3c2C)CCCCC4)cc1 | · | 3.2 | -1.3 | -3.1 | -6.5 | -2.3
O=C(Nc1ccc2c(c1)OCCO2)c1oc2ccccc2c1NC(=O)C1CC1 | · | 4.9 | 0.9 | -1.0 | -2.4 | -1.9
Cc1cc(-c2nnc(-c3cc4ccccc4oc3=O)o2)c(C)n1-c1ccccc1 | 54.0* | · | 0.3 | -1.1 | 1.0 | -1.3
C[C@@H]1CN([C@@H](C)CO)C(=O)Cc2cc(NS(=O)(=O)c3ccc(Cl)cc3)ccc2O[C@@H]1CN(C)C(=O)Nc1cccc2ccccc12 | 2.9 | · | · | · | · | ·
N#C[C@@H]1[C@@H](c2ccc(C#Cc3cccc(F)c3)cc2)[C@@H](CO)N1C(=O)C1CCCC1 | 49.7* | · | · | · | · | ·
CC(Sc1nnc2ccccn12)C(=O)N1CCc2ccccc2C1 (configuration not stated) | · | · | 0.4 | 0.6 | 2.1 | -1.4
COCCNC(=O)C(=O)NNC(=O)c1ccccc1OC | 5.9 | 0.2 | 0.5 | 4.2 | 3.3 | 1.5*
CCC(=O)N(C)C[C@H]1Oc2cc(C#CC3CCCC3)ccc2S(=O)(=O)N([C@@H](C)CO)C[C@H]1C | 0.0 | · | · | · | · | ·
COc1ccc(N=Cc2c(O)c3ccccc3n2C(C)=O)cc1 | 27.4 | 30.3* | 0.5 | 2.1 | -0.3 | -0.9
CC(=O)Nc1nc(COc2ccccc2)cs1 | 10.0 | · | 1.7 | 1.8 | 13.2* | -0.8
COc1ccc(C#Cc2cnc3c(c2)C(=O)N([C@H](C)CO)C[C@H](C)[C@H](CN(C)S(=O)(=O)c2ccc(C#N)cc2)O3)cc1OC | 7.0 | · | · | · | · | ·
Cc1ccc(NC(=O)CCc2c(C)nn(-c3ccc(N4CCOCC4)nn3)c2C)cc1F | 52.6* | 5.9 | 1.4 | 0.1 | 3.2 | 0.1
c1csc(-c2nc3c4ccccc4c4ccccc4c3[nH]2)c1 | -5.0 | -2.0 | -1.1 | 0.0 | 2.1 | -0.3
O=C(NNC(=S)NCc1ccccc1)c1cccnc1 | · | 1.9 | 1.0 | 0.8 | -3.0 | -0.3
COc1ccc(/C=C2\SC(=S)N(CCCCCC(=O)Nc3cc(C)on3)C2=O)cc1OC | -24.9 | -0.2 | -0.2 | -0.7 | 1.5 | -1.1
CCOC(=O)c1nc2ccccc2c(=O)[nH]1 | · | 18.2 | 1.9 | 2.3 | 6.9 | -1.2
CN(C)c1ccc(C(=O)OCC(=O)N2CCCC2)cc1 | 33.8 | 5.2 | 0.4 | -0.2 | 2.8 | 0.9*
COc1cccc(CNC(=O)C[C@@H]2C=C[C@H](NC(=O)C3CC3)[C@H](CO)O2)c1 | 2.8 | · | · | · | · | ·
C[C@@H]1CN([C@@H](C)CO)C(=O)c2cc(NC(=O)Nc3ccc(C(F)(F)F)cc3)ccc2O[C@H]1CN(C)C(=O)Nc1ccc2c(c1)OCO2 | 31.5 | · | · | · | · | ·
COc1ccccc1NC(=O)c1nnn(Cc2ccccc2)c1NC(=O)C(F)(F)F | -3.9 | 2.3 | -0.8 | -0.3 | -2.6 | -0.7
Cc1ccc2[nH]c(C(=O)O)c(NC(=O)[C@@H]3C[C@@H]3c3ccccc3)c2c1 | -4.7 | 7.6 | -0.2 | 3.3 | 2.2 | 2.5*
c1ccc2c(c1)oc1c(NCC3CCCO3)ncnc12 (configuration not stated) | 38.3 | 53.9* | -1.4 | 4.0 | 4.3 | -0.2
COc1ccccc1OCCOC(=O)Nc1ccccc1 | · | -0.7 | -0.6 | 3.0 | 0.3 | -0.9
CC(Sc1ccccc1)C(=O)NCCc1ccccc1 (configuration not stated) | 63.3* | 4.7 | 0.5 | 1.5 | 4.2 | -1.2
N#CCCN/N=C(/Cc1nc2ccccc2[nH]1)c1cccc(Cl)c1 | 6.7 | -6.5 | 0.0 | 3.5 | 1.4 | 1.3*
SMILES | esBAF inh | Wnt bcat act | DAX1 inh | hcDAF12 agonist | hgDAF-12 ag | ssDAF-12 act
O=C(CCCc1ccccc1)Nc1cccc(C(=O)O)c1 | · | -1.6 | 4.5* | 3.7 | 11.7* | -0.4
CCCC(=O)Nc1ccc2c(c1)OC[C@@H](C)N(C(=O)c1ccccc1F)C[C@H](C)[C@H](OC)CN(C)C2=O | -3.3 | · | · | · | · | ·
Cc1ccc(-c2nc3cc(C)c(Br)c(C)n3c2Cc2ccccc2)cc1 | 18.7 | -1.8 | 0.9 | 5.6* | 9.6 | 0.5
COc1ccccc1NC(=O)N[C@H]1CC[C@H](CCNC(=O)c2ccc3c(c2)OCO3)O[C@@H]1CO | 7.3 | · | · | · | · | ·
O=C(Nc1ccc(F)cc1)Nc1c(-c2ccc(F)cc2)nc2ncccn12 | · | · | -0.3 | 1.0 | 0.8 | 1.8*
Cc1ccc(C2=CC(=O)CC(C)(C)C2=O)cc1 | · | -0.3 | 0.9 | -2.3 | -1.9 | -1.5
CCOC(=O)NC(=O)CSc1nc(-c2ccc(C)c(C)c2)cn1-c1ccccc1 | · | · | 1.8 | 5.7* | 10.0 | -0.5
c1coc(C2Nc3ccccc3-c3nc4ccccc4n32)c1 (configuration not stated) | 46.0* | 19.9 | 1.0 | 1.2 | 6.8 | -0.9
CN(C)c1ccc(C(=O)N/N=C/c2ccccn2)cc1 | 21.2 | ? | 3.6* | 1.2 | 11.8* | -0.3
Brc1cccc2sc(N3CCN(c4ccccc4)CC3)nc12 | · | 3.2 | 1.0 | 3.7 | 4.3 | -0.5
O=C(C[C@@H]1C[C@@H]2c3cc(NS(=O)(=O)c4ccc(F)cc4)ccc3O[C@@H]2[C@H](CO)O1)NCc1ccc(-c2ccccc2)cc1 | -60.1 | · | · | · | · | ·
COc1ccc(C(=O)Nc2ccc(C(F)(F)F)n(C)c2=O)cc1 | · | 63.4* | 0.8 | 3.3 | 3.7 | -0.4
COc1ccc(NC(=O)c2ccc(-c3ccc(C(C)=O)cc3)o2)cn1 | 44.9* | 9.6 | 0.2 | 0.0 | 2.4 | -0.7
COc1cc(-c2cc(NC=O)c3ncc(-c4ccccc4)n3c2)cc(OC)c1OC | -5.6 | -2.9 | -1.1 | -2.5 | -2.5 | -1.1
CC(C)(C)C(=O)/C=C/c1ccc(Oc2ccccc2)cc1 | 34.0 | 32.6* | -0.1 | 1.4 | 1.5 | -0.6
COc1cccc(/C(O)=C/c2nc3ccc(C(=O)NCCc4ccc(Cl)cc4)cc3[nH]c2=O)c1 | · | -7.4 | -0.2 | -1.0 | 1.0 | -1.1
CC(C)n1c(/C=C/c2ccccc2)nc2ccccc21 | 50.9* | 21.2 | 2.0 | -0.7 | 9.8 | -0.5
C/C=C/c1cnc2c(c1)C(=O)N([C@@H](C)CO)C[C@@H](C)[C@H](CN(C)S(=O)(=O)c1ccccc1F)O2 | -6.4 | · | · | · | · | ·
Cc1c(/C=N/Nc2ccc([N+](=O)[O-])cn2)c2ccccc2n1Cc1ccccc1 | 2.8 | -10.6 | 0.1 | -0.2 | 1.8 | -1.3
C[C@@H]1CN([C@H](C)CO)C(=O)c2cccc(NC(=O)Nc3ccccc3)c2O[C@H]1CN(C)C(=O)Nc1ccc(F)cc1 | -3.4 | · | · | · | · | ·
CCc1cc(C(=O)Nc2ccc(OC)nc2)sc1C | 46.7* | 21.2 | 2.3 | 1.5 | 7.0 | 0.1
Oc1ccc(Br)cc1-c1cc(-c2ccccc2Cl)[nH]n1 | · | 23.5 | 0.6 | 4.5 | 10.8* | -0.9

Screening results from PubChem BioAssay.
